Here are results for 38 molecules from article PMC13494018.

The labels stand for the following.
B1: design_616_e8336982-fa4d-4d7c-b06f-9007953e1994_1745_dldesign_0_cycle1_af2pred (protein)
chain: APLEAVAKEAAEIAAKELPEASLEDALLVAEALLNPEKAKEYFAEVKKRLSPEDAARLFQTVGKAFSQLSLKLQAALAA
B2: design_616_e8336982-fa4d-4d7c-b06f-9007953e1994_767_dldesign_0_cycle1_af2pred (protein)
chain: AAAREAAVEAAKKQLEELKKKAEELLAYLKANPAASPEEKQKVLEESTKIISQASELAEAYPEVAEQAREAMSAAAKAAILAQKLL
B3: design_616_e8336982-fa4d-4d7c-b06f-9007953e1994_1780_dldesign_0_cycle1_af2pred (protein)
chain: MASLAQGVINMVRSLAELAIKASPEEAAKLAAEAADIAIAGGEQFGAETAEEAAKILEEAAKAKPEVAPYAERVKKKLKEL
B4: design_616_e8336982-fa4d-4d7c-b06f-9007953e1994_1055_dldesign_0_cycle1_af2pred (protein)
chain: GAAEEARKKAEEALKKIEELKEKAKADPANAGAYALEAVKTAAEASRALREADPALEEEIDRLRQAAAEAIRAALATQTA
B5: design_616_e8336982-fa4d-4d7c-b06f-9007953e1994_1084_dldesign_0_cycle1_af2pred (protein)
chain: MTVDERLWETTEKLVELIEQVAASAPAFPKEGAIRTIKGLAANAKLAAEAALKAGASPEVTKAAAEKVEKAAKAALAKVE
B6: design_616_e8336982-fa4d-4d7c-b06f-9007953e1994_1415_dldesign_0_cycle1_af2pred (protein)
chain: AAAALAAAVAAAKEIAADLSPEDQAIVVTAAVLAVTGAGLGQAIELARAHPAISAAIMGAAARAQAAVLAAA
B7: design_616_e8336982-fa4d-4d7c-b06f-9007953e1994_328_dldesign_0_cycle1_af2pred (protein)
chain: NANLQAAKVALASAEATLKHADAGVAAGTISPESAKKLYELAATLAKDAAEYAKKAGDAELAKKAEELAKEAKAKAEEMAAKAAA
B8: design_616_e8336982-fa4d-4d7c-b06f-9007953e1994_1205_dldesign_0_cycle1_af2pred (protein)
chain: DQAQAKAVAIKTVEGMLKKMKQLKEEAEKNAADPSIAIPKAEAIKQLAEVSMAILKAAGLDQETIDKYEKEAKALKEAAEKAAKKAKE
B9: design_616_e8336982-fa4d-4d7c-b06f-9007953e1994_719_dldesign_0_cycle1_af2pred (protein)
chain: PTPVEVAEAAAQATIKTAKRQVEEAKRLLKEGKAEEALRLAESAIQNAEIAKDLAENNPEKKEELKKQAEEVKKEAEEVKEEAEKKL
B10: design_616_e8336982-fa4d-4d7c-b06f-9007953e1994_787_dldesign_0_cycle1_af2pred (protein)
chain: VAAAISAATSTAVELLRAAAGATPEQRAEAHALAAEVNRAAVAAAADPSALPATRAELERARARLEAVRAALA
B11: design_616_e8336982-fa4d-4d7c-b06f-9007953e1994_1719_dldesign_0_cycle1_af2pred (protein)
chain: AEAAGKAAAAAIELSREMLRIAREAGNEEVIAIAQRATAAFNQAMLDKKAGIERLKEVAKEAEELPEGKPVAELVKKAIKAFEA
B12: design_616_e8336982-fa4d-4d7c-b06f-9007953e1994_502_dldesign_0_cycle1_af2pred (protein)
chain: MTPEQLAAMERSVARIAEAGARAPTEEEFESAMTAALALAESFGRKAGAPELATARAREIVAKYRARRLA
B13: design_616_e8336982-fa4d-4d7c-b06f-9007953e1994_1845_dldesign_0_cycle1_af2pred (protein)
chain: MEEEERKKKREKAEELLAKAKEHIEAAAKQGALGDGLKFATEVVREATELDPELGEEVAKRVQQLLAEQSRQAIA
B14: design_616_e8336982-fa4d-4d7c-b06f-9007953e1994_392_dldesign_0_cycle1_af2pred (protein)
chain: AEAYQKALATAEKLLAQGQAGLADPSNAEALEKGAQGYFLLAALYPEKREEYVAKGEALYKKAEEARAAQAA
B15: design_616_e8336982-fa4d-4d7c-b06f-9007953e1994_1282_dldesign_0_cycle1_af2pred (protein)
chain: AAALEVTRRTIFAMADHAYKSENLETAKAIMKTLGQIAVAAGEEVLKEAREYIEKLAKESTEEKAKALLEGFEEGVAEAKA
B16: design_616_e8336982-fa4d-4d7c-b06f-9007953e1994_1400_dldesign_0_cycle1_af2pred (protein)
chain: AAAAVAIADKTIAALARQARRLAEEAIRDPDPERARRLVESAEELVRVAEDIAEAMGASPEAKEAVRRAREEVERAREVVER
B17: design_616_e8336982-fa4d-4d7c-b06f-9007953e1994_1848_dldesign_0_cycle1_af2pred (protein)
chain: GMAEKEKEYEEKLKEYKAKAKEAAKLTVEDPEAGAKKFKEIIEKAAKDFPERAKEIEEELLKVYREALAAAARAAIAAARA
B18: design_616_e8336982-fa4d-4d7c-b06f-9007953e1994_1846_dldesign_0_cycle1_af2pred (protein)
chain: AQAEKEAAAAKAKRLLDQLKEFGALAVTAAAASAQQGQAYLAMARQLAANAKEEAKKTGEEGKELAAQAEATLAAAEAGVAAALAAA
B19: design_616_e8336982-fa4d-4d7c-b06f-9007953e1994_576_dldesign_0_cycle1_af2pred (protein)
chain: SPALELTKRVAEAMAAQARRAAEEDPALGRAQFENALQIAKQFNPEQGALFRAILEATRAEVEAALAAAA
B20: design_616_e8336982-fa4d-4d7c-b06f-9007953e1994_1297_dldesign_0_cycle1_af2pred (protein)
chain: DPTAEAAARSAEARALRERGAAAGPEAAAVAEAAALAAQRANYYYLISYGDPSAAEAAAKAAEAEAEARELRAELEKLLAEAE
B21: design_616_e8336982-fa4d-4d7c-b06f-9007953e1994_528_dldesign_0_cycle1_af2pred (protein)
chain: SLLEAALAELRARFEAAKTATPAEAAALVRAAQGTLLTAAAQAGAPLEAMAAVSRVLGAAAETAATAPPEERAAALDAALAEVAALLA
B22: design_616_e8336982-fa4d-4d7c-b06f-9007953e1994_543_dldesign_0_cycle1_af2pred (protein)
chain: MEEAIAELNKAFAALNAAARTTDAATAQENAKKAIEYAKAAAKAAGEAMAPAAKGIIEQAKEVAAAKAALAA
B23: design_616_e8336982-fa4d-4d7c-b06f-9007953e1994_824_dldesign_0_cycle1_af2pred (protein)
chain: DDLERGRELAEEVARVIREGTPEEAKRAIEEAAERLAELSAGAALLAGSLMVREAAKVPGGEELTAHIRAELLRVLRAKIAAA
B24: design_616_e8336982-fa4d-4d7c-b06f-9007953e1994_606_dldesign_0_cycle1_af2pred (protein)
chain: SPLAQAQADLLRRTLAALRRSVERAEELAREDPEAGAARLRALAQSAEVVLEAARGLAAQDPALGAETVAAAREVLERAREAEERAR
B25: design_616_e8336982-fa4d-4d7c-b06f-9007953e1994_396_dldesign_0_cycle1_af2pred (protein)
chain: GMAELLAELREAEARTTALELMFQAGKNIHPGVAAQGLEAARRLRELAERVADAISPEERARYLAAAERTEELAA
B26: design_616_e8336982-fa4d-4d7c-b06f-9007953e1994_692_dldesign_0_cycle1_af2pred (protein)
chain: MSEAERLAARGLALARHAALLVGLAVGPEEARRLYAAVAAAAADPAALIEVTTEVLELAKEKAALVPQALTTAREALELLTRARELA
B27: design_616_e8336982-fa4d-4d7c-b06f-9007953e1994_1581_dldesign_0_cycle1_af2pred (protein)
chain: EEARREELARKAEEKAEEIAKRLAKEGKSVEEIVEEAERYAKELLRPESEEVREEAAGRAANAAVRAYAKVSLELSA
B28: design_616_e8336982-fa4d-4d7c-b06f-9007953e1994_1227_dldesign_0_cycle1_af2pred (protein)
chain: SSGAQLVTTAGAVILAQVPPAAHPYVEAATAAGVAEGVEAFLSGLQEARKALSPEDAAVLLAATTAGLAAGAKAVIA
B29: design_616_e8336982-fa4d-4d7c-b06f-9007953e1994_1040_dldesign_0_cycle1_af2pred (protein)
chain: MEEVLREVERQAESVEKLAQAVIDLAQNDPEAQAKAKELAEKAREARERALEEPETAEEQLKRLQELFEEARRLAAETSRRAIAAA
B30: design_616_e8336982-fa4d-4d7c-b06f-9007953e1994_1883_dldesign_0_cycle1_af2pred (protein)
chain: NAEVAKLLGQIIDELQAAQAAAAAGDLKAAAKEAQKAAEAAGKIGDPEKGKELAAGAKADPSKAVEYARQALSIASAAAIKIAA
B31: design_616_e8336982-fa4d-4d7c-b06f-9007953e1994_1398_dldesign_0_cycle1_af2pred (protein)
chain: PREEVERLEREVREARKRAEAATTVEQAGEAALEALEAEARARRLAEELRARGGDEELAERAERVAEEARAVFLFAAGKAIELAKA
B32: design_616_e8336982-fa4d-4d7c-b06f-9007953e1994_756_dldesign_0_cycle1_af2pred (protein)
chain: SQAALDAAYNSAKAFAESAKRAAEKGDVQAAEAAYKSAKLAAESAKVIGAAAGEEAKKVAEKAEKIAEEAKKLVEKLKKEA
B33: design_616_e8336982-fa4d-4d7c-b06f-9007953e1994_1142_dldesign_0_cycle1_af2pred (protein)
chain: SAKAEAAKKEYEKAKKAAEEAKKVAKAAGDEAGAAAAKALEKSAENALRNGNLEMVKQVKEIAEAEKEIAEKKLK
B34: design_616_e8336982-fa4d-4d7c-b06f-9007953e1994_632_dldesign_0_cycle1_af2pred (protein)
chain: AAADTEKFKKATEHALKAVELAKEGKLEEAEKEAKKAEEEAKKIKDPVTKAGALALAKAARQVIESKAKE
B35: design_616_e8336982-fa4d-4d7c-b06f-9007953e1994_361_dldesign_0_cycle1_af2pred (protein)
chain: AAAQAKALAAQAKAAIESGSLSPGEVARLAVKAGAYAMAAANADPSIAAEMQALAQDLFAKVDEYIAKVAA
B36: design_616_e8336982-fa4d-4d7c-b06f-9007953e1994_1283_dldesign_0_cycle1_af2pred (protein)
chain: AAAAAAAAAARAALRAELLALAEEGAKKVLAGEISLGEAVKAIMEAGAADPEAANEAAAYLIRTVMQATQAA
B37: design_616_e8336982-fa4d-4d7c-b06f-9007953e1994_1403_dldesign_0_cycle1_af2pred (protein)
chain: GAARAAELQGKADYLLAKSYADAALKSPDPEKAAELLKKAKEYAERALEDPVGAPYGEKALKYIEEVEKAL
B38: design_616_e8336982-fa4d-4d7c-b06f-9007953e1994_1495_dldesign_0_cycle1_af2pred (protein)
chain: SEAELAKKFEEGLKKVEEAKKYAKKVEAKDPEKGKKLKELAGEAANAVLRGYAIPEKAEEEWAKVEKIYEEAKKIAA

In the assay the target is CD276, Q5ZPR3.
Sequence of CD276, Q5ZPR3 (Q5ZPR3 whole entry): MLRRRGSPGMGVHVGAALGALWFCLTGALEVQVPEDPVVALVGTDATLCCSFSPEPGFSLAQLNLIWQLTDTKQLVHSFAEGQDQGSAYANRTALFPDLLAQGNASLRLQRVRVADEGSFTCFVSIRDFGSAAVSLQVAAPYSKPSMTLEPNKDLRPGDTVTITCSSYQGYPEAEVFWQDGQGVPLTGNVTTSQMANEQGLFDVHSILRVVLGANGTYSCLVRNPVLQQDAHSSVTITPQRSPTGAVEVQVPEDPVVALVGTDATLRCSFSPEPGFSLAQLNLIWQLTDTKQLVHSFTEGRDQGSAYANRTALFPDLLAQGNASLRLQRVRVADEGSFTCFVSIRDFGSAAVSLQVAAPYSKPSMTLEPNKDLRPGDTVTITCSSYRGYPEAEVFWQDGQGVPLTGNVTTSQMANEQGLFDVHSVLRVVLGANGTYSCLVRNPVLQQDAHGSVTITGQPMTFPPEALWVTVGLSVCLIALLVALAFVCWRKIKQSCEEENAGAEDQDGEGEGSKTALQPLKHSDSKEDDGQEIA
On to B1, for which the “binding in a display sort” value is “not found (inactive)”. The value for B2 was “not found (inactive)”; that for B3 was “not found (inactive)”; that for B4 was “not found (inactive)”. On to B5, for which the “binding in a display sort” value is “not found (inactive)”. With B6, the “binding in a display sort” value was “not found (inactive)”. For the molecule B7, the “binding in a display sort” value is “not found (inactive)”. In the case of B8, the “binding in a display sort” value is “not found (inactive)”. As for B9, the “binding in a display sort” value is “not found (inactive)”.

Regarding B10, the “binding in a display sort” value was “not found (inactive)”. On to B11, for which the “binding in a display sort” value was “not found (inactive)”. Next, B12: “not found (inactive)”; B13: “not found (inactive)”. B14: the “binding in a display sort” value is “not found (inactive)”. Next, B15: “not found (inactive)”. Next, B16: “not found (inactive)”; B17: “not found (inactive)”. B18: the “binding in a display sort” value is “not found (inactive)”. The value for B19 was “not found (inactive)”; that for B20 was “not found (inactive)”. In the case of B21, the “binding in a display sort” value was “not found (inactive)”.

B22: the “binding in a display sort” value is “not found (inactive)”.

Regarding B23, the “binding in a display sort” value was “not found (inactive)”.

Turning to B24, the “binding in a display sort” value was “binds (active)”. Next, B25: “not found (inactive)”; B26: “not found (inactive)”. For B27, the “binding in a display sort” value is “not found (inactive)”.

On to B28, for which the “binding in a display sort” value was “not found (inactive)”. Next, B29: “not found (inactive)”; B30: “not found (inactive)”. As for B31, the “binding in a display sort” value was “not found (inactive)”. On to B32, for which the “binding in a display sort” value is “not found (inactive)”.

In the case of B33, the “binding in a display sort” value is “not found (inactive)”. The value for B34 was “not found (inactive)”; that for B35 was “not found (inactive)”.

For B36, the “binding in a display sort” value is “not found (inactive)”.

For the molecule B37, the “binding in a display sort” value is “not found (inactive)”.

Regarding B38, the “binding in a display sort” value is “not found (inactive)”.
